From PubChem
The entries come from a sample that favours hits as a whole.
KDM5B inh = blocks human KDM5B histone demethylase activity; Q9UGL1; KDM5B demethylase, FDH-coupled NADH fluorescence (FDH is formaldehyde dehydrogenase); Potency, µM (top dose mostly 57.7 µM), usual class: inhibitors; actives 2.6% (n = 220,000); AID 1347165; active means well fitted inhibition curve with a large enough effect; further: nearly all actives have a fitted effect of over 70% in size
Target sequence (Q9UGL1 whole entry, looked up): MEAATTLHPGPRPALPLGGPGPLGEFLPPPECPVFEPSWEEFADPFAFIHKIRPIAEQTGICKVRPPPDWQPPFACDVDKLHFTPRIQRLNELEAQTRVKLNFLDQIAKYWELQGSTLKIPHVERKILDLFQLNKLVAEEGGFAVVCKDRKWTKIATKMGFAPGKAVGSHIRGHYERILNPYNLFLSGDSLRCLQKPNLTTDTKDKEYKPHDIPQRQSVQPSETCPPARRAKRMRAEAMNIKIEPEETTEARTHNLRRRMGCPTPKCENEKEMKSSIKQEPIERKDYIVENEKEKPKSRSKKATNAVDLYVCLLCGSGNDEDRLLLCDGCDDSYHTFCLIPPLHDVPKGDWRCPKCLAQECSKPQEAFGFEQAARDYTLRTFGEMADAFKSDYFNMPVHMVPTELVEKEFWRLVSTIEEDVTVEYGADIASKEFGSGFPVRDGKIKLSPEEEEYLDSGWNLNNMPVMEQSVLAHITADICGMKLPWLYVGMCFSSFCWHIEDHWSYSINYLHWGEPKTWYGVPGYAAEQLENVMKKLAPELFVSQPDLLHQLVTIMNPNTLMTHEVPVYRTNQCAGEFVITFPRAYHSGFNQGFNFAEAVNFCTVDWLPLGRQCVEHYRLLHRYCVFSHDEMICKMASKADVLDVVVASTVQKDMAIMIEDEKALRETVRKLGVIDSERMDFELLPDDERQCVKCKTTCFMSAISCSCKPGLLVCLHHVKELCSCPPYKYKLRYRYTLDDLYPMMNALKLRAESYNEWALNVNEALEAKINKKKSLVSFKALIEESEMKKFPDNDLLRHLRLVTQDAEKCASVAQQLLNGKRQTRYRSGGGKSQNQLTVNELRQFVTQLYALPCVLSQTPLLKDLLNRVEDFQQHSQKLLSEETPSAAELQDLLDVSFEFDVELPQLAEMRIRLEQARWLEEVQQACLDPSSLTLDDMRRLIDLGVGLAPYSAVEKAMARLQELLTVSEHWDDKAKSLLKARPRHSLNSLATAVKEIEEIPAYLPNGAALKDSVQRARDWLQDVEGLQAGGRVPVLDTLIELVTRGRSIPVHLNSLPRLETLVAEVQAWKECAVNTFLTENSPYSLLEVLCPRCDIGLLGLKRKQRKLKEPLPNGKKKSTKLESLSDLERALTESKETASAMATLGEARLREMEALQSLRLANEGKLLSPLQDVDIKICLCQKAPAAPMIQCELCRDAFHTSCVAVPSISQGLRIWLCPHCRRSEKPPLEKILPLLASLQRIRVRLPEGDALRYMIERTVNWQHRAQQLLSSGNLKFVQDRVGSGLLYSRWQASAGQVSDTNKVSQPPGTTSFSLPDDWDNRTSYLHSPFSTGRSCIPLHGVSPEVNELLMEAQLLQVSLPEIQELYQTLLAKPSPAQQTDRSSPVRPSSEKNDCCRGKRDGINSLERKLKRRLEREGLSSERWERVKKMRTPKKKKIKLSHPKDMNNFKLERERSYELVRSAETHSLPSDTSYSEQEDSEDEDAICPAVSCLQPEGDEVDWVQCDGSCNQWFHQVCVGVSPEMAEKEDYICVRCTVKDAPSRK
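Measured: NADH fluorescence change, 30 min, RT. System: KDM5BΔAP 200 nM final, H3K4me3 peptide, α-KG, Fe(II), ascorbate, NAD⁺ plus FDH, pH 7.5 HEPES. Compounds: titrated, 10 min pre-incubation with enzyme.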
Large screens that a line does not name were inactive.

FC(F)(F)c1cc(-c2ccccc2)nc(SCc2ccccc2Cl)n1	none
CCc1ccccc1NC(=O)CN(c1ccc(C)c(C)c1)S(=O)(=O)c1ccsc1C(=O)OC	none
CCCc1ccc(NC(=O)C2CCCN(c3cnccn3)C2)cc1 (stereo not drawn)	none
COc1ccc(C2(C(=O)N3CCN(c4ncccn4)CC3)CCOCC2)cc1	none
O=C(NCc1ccc(F)cc1)c1ccc[n+]([O-])c1	none
CN1CCC([C@@H]2CN(C(=O)c3nn(C)c4ccccc34)C[C@H]2C(N)=O)CC1	none
Cc1cn2nc(C(=O)NCc3ccc(F)cc3)cc2c(N(C)Cc2ccccc2)n1	KDM5B inh 25.1µM
O=C(NC1CCCCC1)N[C@H]1CCN2C(=O)c3cc(-c4ccsc4)ccc3NC(=O)[C@H]12	none
CC[C@H]1CN(S(=O)(=O)c2c(C)noc2C)CC[C@H]1CC(=O)NCc1cccc2ccccc12	none
CC(Cn1ccc2ccccc21)NC1CCN(c2ccc(C(=O)N(C)C)cc2)CC1 (stereo not drawn)	none
Cc1nc(C)c(C(=O)N2C[C@@H](Oc3ccccc3)C[C@H]2C(=O)NC2CC2)s1	none
COc1cccc(CN2Cc3nc(-c4cc(Cl)ccc4OC)ccc3OCC2=O)c1	KDM5B inh 35µM
Cc1nn(C(=O)CCCC(=O)N2CCC(Cc3nncn3C)CC2)c2ccccc12	none
O=C(c1ccccn1)N1CCCC(n2cc(-c3nc(-c4ccccc4)no3)nn2)C1 (stereo not drawn)	none
Nc1nc(CN2CCC(O)CC2)nc2ccccc12	none
CC(=O)NCC(=O)N1c2ccccc2CC1c1nc(C(C)C)no1 (stereo not drawn)	none
O=C(c1ccccc1Cl)N1CCc2nc(-c3ccccc3)nc(-c3ccc(Cl)cc3)c2C1	none
O=C1CCCN1CCCn1ccnc1-c1cc2n(n1)CCCNC2	none
COc1ccccc1N1CCN(c2ncccc2CNC(C)Cn2ccnc2)CC1 (stereo not drawn)	none
CCc1nc2c(=O)n(CC(=O)NCCC3=CCCCC3)nc(C)c2s1	none
Clc1ccc(-c2nnc([C@H]3CCN(C4CCCCC4)C3)o2)cc1	KDM5B inh 25µM
O=C(NCc1ccoc1)c1ccc2nc(-c3ccc(F)cc3)cn2c1	KDM5B inh 25.1µM
CCN1CCCC1CNC(=O)c1c(C)nn(-c2ccc(F)cc2)c1-n1cccc1 (stereo not drawn)	none
COc1ccc(-n2nnc(C(=O)NCc3cccs3)c2N)cc1OC	none
COc1ccc(C2NC(=S)NC(C)=C2C(C)=O)c(OC)c1 (stereo not drawn)	none
O=C(NCCc1ccc(Cl)cc1)C1CCc2nnc(C3CCN(C(=O)C4CC4)CC3)n21 (stereo not drawn)	none
COc1ccc(-c2nn(-c3ccccc3)cc2CN2CCN(C)C(C)C2)c(F)c1 (stereo not drawn)	none
O=C(c1cccnc1)N1CCC(OC2CCN(c3ccccc3)CC2)CC1	none
O=C(O)/C(=C\c1ccc(OCc2ccccc2)cc1)NC(=O)c1ccccc1	none
O=C(CSc1nc(=O)n(Cc2cccnc2)c2c1CCC2)N1CCCC1	none
CCCCOc1ccc(CNC(=O)C2COc3ccc(OC)cc3C2)cc1 (stereo not drawn)	none
Cc1nn2c(c1-c1cccnc1N1CCOCC1)N(Cc1ccccc1F)CCC2	none
Cc1ccccc1-c1noc(-c2ccccc2C(=O)NCc2ccco2)n1	none
OCCNC(=S)Nc1ccc(F)cc1	none
O=C(O)C1c2nc[nH]c2CCN1C(=O)CCN1CCCCC1 (stereo not drawn)	none
O=C1N(c2ccccc2)C[C@H]2CN(Cc3ccccc3)CCN12	none
C=CCNC(=O)NC(=O)CN(CC)c1cccc(F)c1	none
COc1ccc(Cl)cc1-n1cc(-c2ccccc2)nc1SCC(=O)Nc1ccc(C)cc1	none
CS(=O)(=O)N1CCOc2ccc(CCC(=O)N3CCCCC3)cc2C1	none
CCNc1c(NC(=O)c2ccccc2OC)c(=O)oc2ccccc12	none
COc1cc(-c2cc(C(=O)O)c3ccccc3n2)cc(OC)c1OC	none
Cc1ccccc1C(=O)N1CCc2c(nc3cc[nH]n3c2=O)C1	KDM5B inh 28µM
COc1cccc(CNC(=O)C2CCN(C(=O)N3CC(C)Oc4ccc(C)cc43)CC2)c1 (stereo not drawn)	none
COc1ccc(CN2Cc3[nH]cnc3C[C@H]2c2nc(-c3ccncc3)no2)cc1	KDM5B inh 28.2µM
Cn1ncc(N2CCC(C(=O)N3CCc4ccccc4C3)C2)cc1=O (stereo not drawn)	none
COC[C@H]1CCCN1Cc1cn(-c2ccccc2)nc1-c1ccc(OC)cc1F	none
Cc1ccc(/C=C/C(=O)O)c(Br)c1	none
Cc1oc2ccn(Cc3cccc(F)c3)c(=O)c2c1C(=O)NCc1cccc(F)c1	none
CCOC(=O)c1ccc(NC(=O)N2Cc3[nH]cnc3C[C@H]2c2nc(-c3ccncc3)no2)cc1	none
O=C(Nc1ccc(-c2nnc3n2CCCC3)cc1)c1ccc(F)cc1	none
Cc1ccc(NC(=O)C2CCCCC2)cc1	none
CCCCNc1nc(-c2ccc(OC)c(OC)c2)cs1	none
COC1CCCN(Cc2cn(-c3ccc(F)cc3)nc2-c2ccccc2Cl)C1 (stereo not drawn)	none
COc1ccc(C(=O)N2CCCC(n3cc(-c4nc(C(C)C)no4)nn3)C2)cc1F (stereo not drawn)	none
Cn1cc(-c2cnc(Nc3ccc(F)cc3)c3c2CCO3)cn1	KDM5B inh 6.31µM
CN(C)CCCOCC1(C)COc2ccc(C(=O)Nc3cccc(Cl)c3)cc2N1 (stereo not drawn)	KDM5B inh 31.6µM
CCN1CC(CNc2nccc(-c3c(C)nn(C)c3C)n2)CC1=O (stereo not drawn)	KDM5B inh 28µM
O=C(Cn1cccc1-c1nc(-c2ccc(F)cc2)no1)NC1CCCC1	none
NC(=O)[C@@H](Cc1c[nH]c2ccccc12)NC(=O)[C@H]1CN(C(=O)c2cccc(F)c2)CCN1C(=O)c1cccs1	none
Cc1cnc(NC(=O)CCc2c(C)[nH]c(=O)[nH]c2=O)s1	none
COc1ccc(C(=O)NC2CCN(C(=O)c3cc4c(=O)[nH]c(C)cn4n3)CC2)cc1F	none
CC(C)OC(=O)COc1ccc2c(-c3cc4ccccc4oc3=O)cc(=O)oc2c1	none
CCOc1ccc(-c2nc(COc3cccc4c3CCCC4O)cs2)cc1 (stereo not drawn)	none
Cc1ccccc1C(=O)N1CC2(Cc3ccccc3N([S+](C)(=O)[O-])C2)C1	KDM5B inh 25.1µM
CC(C)(C(=O)NCCc1ccccc1)C1CCOCC1	none
CCc1noc(-c2cn(C3CCN(C(=O)c4cc(C)ccc4C)CC3)nn2)n1	none
CCc1c(C)c2ccc(OCC(=O)c3ccc(C)cc3)cc2oc1=O	none
O=Cc1cccc(-c2ccc(C(=O)O)cn2)c1	none
O=C(Nc1cccn2nc(C3CCC3)nc12)c1ccc(F)cc1F	KDM5B inh 32µM
Cc1ccc(C)c(NC(=O)N2CCC(Oc3ncccc3C(=O)N3CCCCC3)C2)c1 (stereo not drawn)	none
Cc1ccc2c(n1)N(C)[C@H](CO)CCN(Cc1ccc(F)c(F)c1)C2	none
COc1cccc(/C=C/C(=O)Oc2ccc(C#N)cc2OC)c1	none
Cc1ccccc1C(=O)N1CCCN(c2cc(-c3ccccc3)[nH]n2)CC1	none
Nn1c(SCC(=O)NCc2ccc(Cl)cc2)nnc1-c1cccs1	none
